Records with an inconclusive call do not appear. A call without a number means that no potency is given here. Active and inactive are the calls of the source. Calls come from the whole dose curve; as a rule, active = well fitted cell-killing curve with a large enough effect; inconclusive = small, poorly fitted or top-dose-only effect, or effect the other way; inactive = no such curve, though single readings can be large or run the other way.
Test: Quantitative High-Throughput drug screen in 47 multiple myeloma cell lines against the NCATS MIPE library collection: KMS28BM_JCRB cell viability assay (AID 1919874); note: nearly all actives have a fitted effect of over 35% in size
Details: CellTiter-Glo ATP, 48 h; series mostly up to 45.8 µM
Description: PI: Beverly A. Mock Ph.D.
Laboratory of Cancer Biology and Genetics,
Center for Cancer Research, National Cancer Institute,
National Institute of Health, Bethesda, Maryland
Drug resistance and disease progression are common in multiple myeloma (MM) patients, underscoring the need for new therapeutic combinations. […] We hypothesized that effective combinations would reduce MYC expression and enhance p16 activity. […] These preclinical data identify potentially useful drug combinations for evaluation in drug-resistant MM and reveal potential mechanisms of combined drug sensitivity.
Described herein is the primary MIPE qHTS used to cherrypick compounds. Validated compounds were then further tested for potential synergistic activiy.
[1] Peat TJ, Gaikwad SM, Dubois W, Gyabaah-Kessie N, Zhang S, Gorjifard S, Phyo Z, Andres M, Hughitt VK, Simpson RM, Miller MA, Girvin AT, Taylor A, Williams D, D'Antonio N, Zhang Y, Rajagopalan A, Flietner E, Wilson K, Zhang X, Shinn P, Klumpp-Thomas C, McKnight C, Itkin Z, Chen L, Kazandijian D, Zhang J, Michalowski AM, Simmons JK, Keats J, Thomas CJ, Mock BA. Drug combinations identified by high-throughput screening promote cell cycle transition and upregulate Smad pathways in myeloma. Cancer Lett. 2023 Aug 1;568:216284. doi: 10.1016/j.canlet.2023.216284. Epub 2023 Jun 24. PMID: 37356470; PMCID: PMC10408729.
SEQUENCE No. (e.g., 1, 2, 3, etc.); […] (e.g., Cells, Incubation, Reagent, etc.); VALUE and DESCRIPTION.
1; Cells; 5 uL; white, solid bottom 1536-well Greiner assay plate.
2; Compounds; 23 nL; Kalypsis pin tool (Wako USA) equipped with a 1536-well pin head to transfer to the assay plates.
3; Incubation; 48 hours; 37C incubation.
4; Reagent;5uL; CellTiter Glo (Promega).
5; Detector; 425V; Luminescence; Viewlux PerkinElmer.
NOTES (numbers refer to Sequence numbers above)
1. The cell-based screening methods employed in this study were like those previously published. Briefly, the corresponding myeloma cell lines were screened in 1,536-well plates with 500 cells, 5-uL per well for inhibition of cell viability (assessed by measuring ATP levels with CellTiterGlo).
2. NCATS MIPE 4.0 library of approved and investigational drugs were added using the Kalypsis pin tool. Wells treated with DMSO only for 100% viability and media only for 0% viability were used as controls.
3. The assay plates were covered and incubated for 48 hours in a 37C, 5% CO2 incubator with controlled humidity.
4. After 48 hours, CellTilter-GloTM luminescent substrate mix (Promega) reagent was added to the assay plate and plates we incubated for 5 min at room temperature.
5. Signal was measured as median relative luminescence units on a ViewLux (PerkinElmer) multiplate reader.
[1] Heske CM, Davis MI, Baumgart JT, Wilson K, Gormally MV, Chen L, Zhang X, Ceribelli M, Duveau DY, Guha R, Ferrer M, Arnaldez FI, Ji J, Tran HL, Zhang Y, Mendoza A, Helman LJ, Thomas CJ. Matrix Screen Identifies Synergistic Combination of PARP Inhibitors and Nicotinamide Phosphoribosyltransferase (NAMPT) Inhibitors in Ewing Sarcoma. Clin Cancer Res. 2017 Dec 1;23(23):7301-7311. doi: 10.1158/1078-0432.CCR-17-1121. Epub 2017 Sep 12. PMID: 28899971; PMCID: PMC6636827.
Potency is the fitted concentration of half-maximal effect.

| Structure (SMILES) | Potency |
| --- | --- |
| CN(C)C(=O)c1ccc(S(=O)(=O)c2ccc(NC(=O)[C@@](C)(O)C(F)(F)F)c(Cl)c2)cc1 | inactive |
| COc1ccc([C@@H]2CC(=O)c3c(O)cc(O[C@@H]4O[C@H](CO[C@@H]5O[C@@H](C)[C@H](O)[C@@H](O)[C@@H]5O)[C@@H](O)[C@H](O)[C@@H]4O)cc3O2)cc1O | inactive |
| CS(=O)(=O)Oc1ccc2c(NC(N)=O)c(C(=O)c3ccc(Cl)cc3Cl)oc2c1 | 2.35 µM (active) |
| N=c1nc(N2CCCCC2)cc(N)n1O | inactive |
| CC1(C)CNc2cc(NC(=O)c3cccnc3NCc3ccncc3)ccc21 | inactive |
| CCCC(CCC)C(=O)O | inactive |
| COc1ccccc1[C@H](c1cccc2ccccc12)[C@@](C)(C#N)C(=O)N1CCC(c2cccc(C(F)(F)F)c2)CC1 | 4.18 µM (active) |
| N#CC[C@H](C1CCCC1)n1cc(-c2ncnc3[nH]ccc23)cn1 | 20.9 µM (active) |
| CCOc1cc(C(=O)Nc2ccc(Cl)c(-c3nc4ccccc4[nH]3)c2)cc(OCC)c1OCC | inactive |
| NC(=O)c1cnccn1 | inactive |
| Cc1[nH]c(=O)c(C#N)cc1-c1ccncc1 | 11.8 µM (active) |
| C#Cc1cccc(Nc2ncnc3cc(OCCOC)c(OCCOC)cc23)c1 | 0.833 µM (active) |
| CCCCCCCc1ccc(CCc2cccc(O)c2C(=O)O)cc1 | inactive |
| Nc1nc2[nH]cc(CCc3ccc(C(=O)N[C@@H](CCC(=O)O)C(=O)O)cc3)c2c(=O)[nH]1 | inactive |
| N#Cc1ccc(C(c2ccc(C#N)cc2)n2cncn2)cc1 | 5.9 µM (active) |
| O=c1[nH]c(-c2ccc(C(F)(F)F)cc2)nc2c1CSCC2 | inactive |
| COc1ccc(-c2ccc3c(N4CCOCC4)nc(N4C[C@@H](C)O[C@@H](C)C4)nc3n2)cc1CO | 1.32 µM (active) |
| O=c1ncn2nc(Sc3ccc(F)cc3F)ccc2c1-c1c(Cl)cccc1Cl | inactive |
| CNC(=O)c1ccc(C)c(-n2c(C)cc(OCc3ccc(F)cc3F)c(Br)c2=O)c1 | inactive |
| Nc1nc2ccc(OC(F)(F)F)cc2s1 | inactive |

| Structure (SMILES) | Potency |
| --- | --- |
| Cc1c(C)c2c(c(C)c1O)CCC(C)(COc1ccc(CC3SC(=O)NC3=O)cc1)O2 (stereo not given) | inactive |
| COc1ccc(C2=N[C@H](c3ccc(Cl)cc3)[C@H](c3ccc(Cl)cc3)N2C(=O)N2CCNC(=O)C2)c(OC(C)C)c1 | 16.6 µM (active) |
| COc1cc(Oc2ccnc3cc(OC)c(OC)cc23)ccc1NC(=O)NC(C)c1nccs1 (stereo not given) | 9.35 µM (active) |
| CC[C@@H](C)[C@H](NC(=O)[C@H](CC1CCCCC1)NC(=O)c1ccno1)C(=O)N1CCC2(CCc3ccccc32)CC1 | inactive |
| OCCn1cc(-c2cnc3nnn(Cc4ccc5ncccc5c4)c3n2)cn1 | inactive |
| Cc1cnc(Nc2ccc(OCCN3CCCC3)cc2)nc1Nc1cccc(S(=O)(=O)NC(C)(C)C)c1 | 0.935 µM (active) |
| c1ccc(-c2nn3c(c2-c2ccnc4cc(OCCN5CCOCC5)ccc24)CCC3)nc1 | inactive |
| Nc1nccc(-c2ccc3noc(-c4ccc(Cl)cc4)c3c2)n1 | inactive |
| Cn1cnc([N+](=O)[O-])c1Sc1ncnc2nc[nH]c12 | 5.9 µM (active) |
| Cc1ccccc1C(OCCN(C)C)c1ccccc1 (stereo not given) | 7.43 µM (active) |
| COc1cc2nccc(Oc3ccc(NC(=O)NC4CC4)c(Cl)c3)c2cc1C(N)=O | 16.6 µM (active) |
| CCn1cc(C(=O)O)c(=O)c2cc(F)c(N3CCNC(C)C3)c(F)c21 (stereo not given) | inactive |
| c1ccc([C@H]2CN3CCSC3=N2)cc1 | inactive |
| CCn1c(-c2nonc2N)nc2c(C#CC(C)(C)O)ncc(OC[C@H]3CCCNC3)c21 | 0.372 µM (active) |
| Fc1ccc(Cl)cc1-c1nc(Nc2ccncc2)c2nccnc2n1 | inactive |
| NS(=O)(=O)c1cc2c(cc1Cl)NC=NS2(=O)=O | inactive |
| CC1(C)Cc2c(-c3ccccc3)c(-c3ccc(Cl)cc3)c(CC(=O)O)n2C1 | 16.6 µM (active) |
| O=C1CCc2cc(OCCCCc3nnnn3C3CCCCC3)ccc2N1 | inactive |
| Cc1cnc(NC(=O)C2=C(O)c3ccccc3S(=O)(=O)N2C)s1 | inactive |
| CCOc1ccc(Cc2cc([C@@H]3O[C@H](CO)[C@@H](O)[C@H](O)[C@@H]3O)ccc2Cl)cc1 | inactive |
